# In all, about 65,000 compounds went through this assay and about 370 (0.57%) were called active. Shown is part of a subset that was picked to be rich in actives. Values without a mark were called inactive.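 How the source made its calls: active means activation above the screen-wide mean activation plus 3 SD (cut at about 19% in these data); inactive means the rest.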
# Target: 5-hydroxytryptamine receptor 1A (Homo sapiens) (UniProt P08908)
# Test: human 5-HT1a receptor agonists, primary screen, cell-based, CHO, Ga15 NFAT-bla reporter (AID 567);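 further: 0% = DMSO wells and 100% = 5-CT at EC100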
# Conditions: CHO 5-HT1a Ga15 NFAT-bla reporter, FRET ratio; at 10 µM; stronger effect = higher value
# Sequence of 5-hydroxytryptamine receptor 1A (Homo sapiens) (P08908 whole entry, looked up): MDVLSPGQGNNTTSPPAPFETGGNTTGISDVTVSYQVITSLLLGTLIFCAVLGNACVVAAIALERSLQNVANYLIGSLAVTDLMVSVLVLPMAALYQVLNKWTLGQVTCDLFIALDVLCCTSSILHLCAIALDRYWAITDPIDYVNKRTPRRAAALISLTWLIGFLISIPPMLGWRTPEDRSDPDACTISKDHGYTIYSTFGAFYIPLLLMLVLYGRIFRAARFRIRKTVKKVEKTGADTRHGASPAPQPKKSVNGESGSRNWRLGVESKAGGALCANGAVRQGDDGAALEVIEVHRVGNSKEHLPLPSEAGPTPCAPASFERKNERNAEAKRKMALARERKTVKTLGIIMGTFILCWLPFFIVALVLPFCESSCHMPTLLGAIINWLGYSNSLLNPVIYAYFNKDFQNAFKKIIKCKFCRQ
row,Compound,activation
1,CC(=O)N(C1=NCCCS1)c1ccccc1F,-0.07%
2,COC(=O)C(c1ccccc1)N1CCCCCC1 (stereo not given),1.53%
3,O=C(c1cc(-c2ccncc2)nc2ccccc12)N1CCC2(CC1)OCCO2,-2.03%
4,Fc1cccc(F)c1CN1CCN(Cc2c(F)cccc2F)CC1,-2.86%
5,CN1CCN(Cc2ccccc2C(F)(F)F)CC1,-1.3%
6,O=C(O)C1CSC(c2cccnc2)N1 (stereo not given),-3.3%
7,CCOC(=O)C1CN(C)CCC1=O (stereo not given),-3.2%
8,COC(=O)C(O)(c1ccc(NC(=O)c2ccco2)c(OC)c1)C(F)(F)F (stereo not given),-0.22%
9,Cc1cccc(-n2c(C)nc3cc(C(=O)N4CCC5(CC4)OCCO5)ccc32)c1,27.3% (active)
10,O=C(c1cc2nc(-c3ccccc3)cc(-c3ccccc3)n2n1)N1CCC2(CC1)OCCO2,0.72%
11,CCc1cccc2c(C#N)cn(CC(=O)N3CCOCC3)c12,60.2% (active)
12,Cc1ccc2c(c1)C1CN(C)CCC1N2C(=O)Cn1nnc(-c2ccccc2F)n1 (stereo not given),1.76%
13,Cc1ccc(Cn2nnnc2CN2CCC(n3nnc4ccccc43)CC2)cc1,-1.46%
14,CC(=O)N1CN2CN(C(C)=O)CC(C(=O)c3ccc(Br)cc3)(C2)C1,0.98%
15,CC1(C)C(c2ccccc2)=NC(c2cccnc2)=[N+]1[O-],49.7% (active)
